In PubChem BioAssay (Tox21):
Results filed as inconclusive are left out. The source made the active and inactive calls. Unless noted, calls come from the whole dose curve; as a rule, active = well fitted curve in the direction sought with a large enough effect in the repeat runs; inconclusive = weak or mixed curves; inactive = no such curve, though single readings can be large; an effect the other way counts as inactive or inconclusive.

Tests used:
[1] = qHTS assay to identify small molecule antagonists of the estrogen related receptor (ERR) signaling pathway from Tox21 library - cell viability counter screen (AID 1224834); note: nearly all actives have a fitted effect of over 30% in size
Summary of the method: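 Viability readout (CellTiter-Fluor fluorescence, 30 min at 37 C) multiplexed with the ERR assay; cells treated 17.5 h at 37 C with compounds delivered in DMSO.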

[2] = target: Luciferin 4-monooxygenase (Photinus pyralis) (UniProt P08659); assay: qHTS assay to identify small molecule inhibitors of firefly luciferase (AID 1224835); note: nearly all actives have a fitted effect of over 25% in size
Sequence of Luciferin 4-monooxygenase (Photinus pyralis) (P08659 whole entry, looked up): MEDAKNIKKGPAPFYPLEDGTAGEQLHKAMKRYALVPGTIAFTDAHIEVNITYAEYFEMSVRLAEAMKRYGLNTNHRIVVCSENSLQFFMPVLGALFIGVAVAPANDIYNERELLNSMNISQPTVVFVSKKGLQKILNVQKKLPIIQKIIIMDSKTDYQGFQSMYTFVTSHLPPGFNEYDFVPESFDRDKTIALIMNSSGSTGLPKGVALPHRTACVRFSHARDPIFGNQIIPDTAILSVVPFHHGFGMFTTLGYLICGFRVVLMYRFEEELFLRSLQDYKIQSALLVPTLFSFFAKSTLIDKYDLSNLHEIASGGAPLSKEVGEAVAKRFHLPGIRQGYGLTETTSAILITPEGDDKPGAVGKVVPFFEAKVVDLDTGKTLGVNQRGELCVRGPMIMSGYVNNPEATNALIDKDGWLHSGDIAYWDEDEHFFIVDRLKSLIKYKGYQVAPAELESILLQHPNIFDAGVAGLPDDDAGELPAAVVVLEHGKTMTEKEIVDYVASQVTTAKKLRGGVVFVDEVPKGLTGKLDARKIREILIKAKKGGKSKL
Summary of the method: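 Biochemical qHTS: compounds run as interplate titrations against purified firefly enzyme, with D-luciferin and ATP each at its KM concentration. Light output recorded by CCD imaging.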

[3] = qHTS assay to identify small molecule agonists of the constitutive androstane receptor (CAR) signaling pathway - cell viability counter screen (AID 1224836); note: nearly all actives have a fitted effect of over 45% in size
Summary of the method: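 23 h treatment, 37 C, 5% CO2. Cell line: HepG2 stably expressing hCAR with a CYP2B6-2.2kb construct. Co-treatment: PK11195, 0.75 uM final. Read-out: CellTiter-Fluor fluorescence intensity.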

[4] = qHTS assay to identify small molecule antagonists of the constitutive androstane receptor (CAR) signaling pathway - cell viability counter screen (AID 1224837); note: nearly all actives have a fitted effect of over 45% in size
Summary of the method: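 Fluorescence from CellTiter-Fluor served as the viability signal. Human hepatoma HepG2 cells stably bearing hCAR and CYP2B6-2.2kb received compound plus CITCO (50 nM final) for 23 hr.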

[5] = target: Nuclear receptor subfamily 1 group I member 3 (Homo sapiens) (UniProt Q14994); assay: qHTS assay to identify small molecule antagonists of the constitutive androstane receptor (CAR) signaling pathway (AID 1224838);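 note: HepG2 cells stably expressing hCAR with CYP2B6 luciferase reporter stimulated by CITCO; nearly all actives have a fitted effect of over 40% in size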
Sequence of Nuclear receptor subfamily 1 group I member 3 (Homo sapiens) (Q14994 whole entry, looked up): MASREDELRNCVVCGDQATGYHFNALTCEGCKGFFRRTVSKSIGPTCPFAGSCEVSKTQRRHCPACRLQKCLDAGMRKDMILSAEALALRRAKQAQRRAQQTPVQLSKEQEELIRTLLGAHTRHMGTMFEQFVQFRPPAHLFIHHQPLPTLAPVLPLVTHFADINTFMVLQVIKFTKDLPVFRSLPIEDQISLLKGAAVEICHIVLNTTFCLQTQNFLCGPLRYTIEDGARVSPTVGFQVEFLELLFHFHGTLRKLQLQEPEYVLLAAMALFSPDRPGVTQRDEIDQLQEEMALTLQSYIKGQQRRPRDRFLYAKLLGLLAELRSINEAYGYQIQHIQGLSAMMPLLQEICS
Summary of the method: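 Quantitative HTS in double-stable HepG2-CYP2B6-hCAR cells. After 4 h plating, cells get compound (15 concentrations) and CITCO at 50 nM final, incubate 24 h at 37 C, then ONE-Glo luminescence is read.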

[6] = target: Nuclear receptor subfamily 1 group I member 3 (Homo sapiens) (UniProt Q14994); assay: qHTS assay to identify small molecule agonists of the constitutive androstane receptor (CAR) signaling pathway (AID 1224839);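 note: HepG2 cells stably carrying human CAR and a CYP2B6 luciferase reporter; nearly all actives have a fitted effect of over 15% in size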
Summary of the method: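 Compounds tested at 15 concentrations on HepG2 cells stably harbouring hCAR and CYP2B6-2.2kb reporter constructs, co-treated with PK11195 (0.75 uM final), 24 h at 37 C; luminescent reporter signal quantified.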

[7] = qHTS assay to identify small molecule antagonists of the estrogen related receptor signaling pathway with the pleiotropic PPARgamma coactivator (PGC) from Tox21 10K library - cell viability counter screen (AID 1224840; active = well fitted cell-killing curve with a large enough effect in the repeat runs, not every such curve was filed as active; note: nearly all actives have a fitted effect of over 40% in size)
Summary of the method: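 Compounds in DMSO, alongside positive and negative controls, were pinned onto PGC/ERR cells (2,000 per well). Exposure lasted 17.5 hours at 37 C, followed by a 30-minute CellTiter-Fluor incubation and fluorescence reading.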

[8] = qHTS assay to identify small molecule antagonists of the estrogen related receptor signaling pathway with the pleiotropic PPARgamma coactivator (PGC) from Tox21 10K library (AID 1224841; call rule not given here; note: actives are mostly falling curves and most rising ones were filed inactive; nearly all actives have a fitted effect of over 50% in size)
Summary of the method: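 Compound exposure ran 18 hours at 37 C in PGC/ERR cells (2,000/well) that had first rested 6 hours in a 37 C/5% CO2 incubator. Luciferase activity was then detected with One-Glo after a 30-minute room-temperature step.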

[9] = qHTS assay to identify small molecule agonists of the estrogen related receptor signaling pathway with the pleiotropic PPARgamma coactivator (PGC) from Tox21 10K library (AID 1224842); note: nearly all actives have a fitted effect of over 15% in size
Summary of the method: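 PGC/ERR reporter cell line, 2,000 cells per well, incubated 6 h at 37 C before 23 nL compound in DMSO was added. After 18 h at 37 C, One-Glo luminescence read following 30 min at room temperature.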

[10] = qHTS assay to identify small molecule agonists of the hypoxia (HIF-1) signaling pathway - cell viability counter screen (AID 1224844; calls by dose curve; note: nearly all actives have a fitted effect of over 50% in size)
Summary of the method: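 Luminescent ATP content (CellTiter-Glo, 30 min, room temperature) served as the viability measure in HRE-bla ME-180 cells exposed to compounds for 17 hrs in low-serum medium (0.5% dialyzed FBS).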

[11] = qHTS assay to identify small molecule agonists of H2AX (AID 1224845; active = well fitted activation curve with a large enough effect in the signal ratio in the repeat runs, not every such curve was filed as active; the % refers to the signal ratio)
Summary of the method: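 Wild-type CHO-K1 cells, plated overnight, exposed 3hr at 37C to 15 concentrations (0.76% DMSO final). Lysed, then HTRF anti-pH2AX (S139) cryptate and anti-H2AX-d2 antibodies, 24 hr room temperature; 665/620 nm emission read.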

[12] = qHTS assay to identify small molecule agonists of the hypoxia (HIF-1) signaling pathway (AID 1224846; active = well fitted activation curve with a large enough effect in the signal ratio in the repeat runs, not every such curve was filed as active; the % refers to the signal ratio)
Summary of the method: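 Measured by blue/green FRET after loading CCF4-AM: beta-lactamase expressed from a hypoxia response element in ME-180 cells. Test agents were delivered in DMSO and left 17 hrs; cells had been plated 5 hrs earlier in low-serum (0.5% dialyzed FBS) medium.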

[13] = qHTS assay to identify small molecule agonists of H2AX - cell viability counter screen (AID 1224847; calls by dose curve; note: top concentration of the series differs between compounds; nearly all actives have a fitted effect of over 30% in size)
Summary of the method: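 Compounds tested at 15 concentrations were incubated 3 hr at 37C with wild-type CHO-K1 cells; cellular ATP-based luminescence (CellTiter-Glo) indicated viability.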

[14] = qHTS assay to identify small molecule antagonists of the estrogen related receptor (ERR) signaling pathway from Tox21 library (AID 1224848); note: nearly all actives have a fitted effect of over 50% in size
Summary of the method: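 Luminescent reporter read-out (ONE-Glo) from NTP's ERR cell line after 18 h treatment at 37 C with DMSO-dissolved Tox21 compounds; cells pre-plated 6 h beforehand at 2,000 per well.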

[15] = qHTS assay to identify small molecule agonists of the estrogen related receptor (ERR) signaling pathway from Tox21 library (AID 1224849; calls by dose curve; note: nearly all actives have a fitted effect of over 15% in size); details: ERR reporter cell line, ONE-Glo luciferase, 18 h
Summary of the method: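 We plated ERR reporter cells, waited 6 h, added compounds in DMSO by pin tool and incubated them 18 h at 37 C. ONE-Glo was then added and luminescence read after 30 min.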

[16] = qHTS RealTime-Glo MT Cell Viability Assay in HepG2 cells - 24 hour (AID 1224867); note: nearly all actives have a fitted effect of over 50% in size
Summary of the method: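 Luminescence read-out: viable HepG2 cells reduce a prosubstrate to a NanoLuc substrate, giving a signal proportional to live cell number. Reads taken at 0, 8, 16, 24, 32 and 40 h of compound exposure at 37 C.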

[17] = qHTS RealTime-Glo MT Cell Viability Assay in HEK293 cells - 32 hour (AID 1224868)
Summary of the method: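 Nonlytic real-time viability readout: viable cells convert prosubstrate to NanoLuc substrate, giving luminescence proportional to live cell number. HEK293, 600 cells/well, compound added after 5 h, continuous culture at 37 C.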

[18] = A CellTox Green Cytotoxicity Assay to monitor cytotoxicity in HEK293 cells - 0 hour (AID 1224869); note: nearly all actives have a fitted effect of over 50% in size
Summary of the method: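 Each value comes from one timepoint of a single continuous run in which HEK293 cells with CellTox Green were exposed to compound for up to 40 h at 37 C, dye fluorescence rising with cell death.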

[19] = qHTS RealTime-Glo MT Cell Viability Assay in HepG2 cells - 40 hour (AID 1224870); note: nearly all actives have a fitted effect of over 50% in size
Summary of the method: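 HepG2 cells (600/well) mixed with RealTime-Glo MT reagent, settled 5 h at 37 C/5% CO2 before compound addition. Nonlytic NanoLuc luminescence from viable-cell prosubstrate reduction read repeatedly during 40 h treatment at 37 C.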

[20] = target: Thyrotropin receptor (Homo sapiens) (UniProt P16473); assay: qHTS assay to identify small molecule agonists of the thyroid stimulating hormone receptor (TSHR) signaling pathway (AID 1224843; calls by dose curve; note: nearly all actives have a fitted effect of over 45% in size)
Sequence of Thyrotropin receptor (Homo sapiens) (P16473 whole entry, looked up): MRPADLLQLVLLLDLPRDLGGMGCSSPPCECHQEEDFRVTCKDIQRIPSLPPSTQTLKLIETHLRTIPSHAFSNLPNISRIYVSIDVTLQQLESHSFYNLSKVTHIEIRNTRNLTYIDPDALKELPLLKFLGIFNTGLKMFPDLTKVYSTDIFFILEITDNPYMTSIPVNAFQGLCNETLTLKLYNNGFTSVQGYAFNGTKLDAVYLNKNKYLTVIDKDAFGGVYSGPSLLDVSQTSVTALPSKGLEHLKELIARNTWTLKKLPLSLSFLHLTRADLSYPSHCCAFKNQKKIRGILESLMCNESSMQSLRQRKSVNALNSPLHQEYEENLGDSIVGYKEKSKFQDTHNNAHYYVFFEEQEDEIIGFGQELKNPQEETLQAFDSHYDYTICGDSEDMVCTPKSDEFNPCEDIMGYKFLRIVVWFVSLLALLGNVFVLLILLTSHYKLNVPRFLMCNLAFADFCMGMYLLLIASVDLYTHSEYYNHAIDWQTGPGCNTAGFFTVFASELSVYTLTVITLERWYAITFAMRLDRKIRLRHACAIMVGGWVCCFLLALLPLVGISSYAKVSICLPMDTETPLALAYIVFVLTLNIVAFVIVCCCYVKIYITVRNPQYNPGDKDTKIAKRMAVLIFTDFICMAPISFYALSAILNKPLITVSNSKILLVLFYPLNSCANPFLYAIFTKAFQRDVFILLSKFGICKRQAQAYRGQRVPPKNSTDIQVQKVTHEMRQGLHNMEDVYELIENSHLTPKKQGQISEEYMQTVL
Summary of the method: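 Steps: seed 800 TSHR-HEK293 cells per well; add test compound and hold 30 min at ambient temperature; dispense cAMP-d2 then anti-cAMP cryptate; incubate 1 h at ambient; measure fluorescence intensity.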

[21] = at 92.4 µM (top of the series) unless noted
% is set by controls: 0 for no effect and ±100 for the full control effect.

CC(NC(CCc1ccccc1)C(=O)O)C(=O)N1C(=O)N(C)CC1C(=O)O (stereo unspecified)
inactive: Potency [1] | Potency [2] | Potency [3] | Potency [4] | Potency [5] | Potency [6] | Potency [7] | Potency [8] | outcome [9] | Potency [10] | outcome [11] | outcome [12] | Potency [13] | Potency [14] | activity change, positive = activation [15, 21] 2.19% [at 42.5 µM] | Potency [16] | Potency [17] | Potency [18] | Potency [19]

C1OCOCO1
inactive: Potency [1] | Potency [2] | Potency [3] | Potency [4] | Potency [5] | Potency [6] | Potency [7] | Potency [8] | outcome [9] | Potency [20] | Potency [10] | outcome [11] | Potency [13] | Potency [14] | activity change, positive = activation [15, 21] 6.76% | Potency [16] | Potency [17] | Potency [18] | Potency [19]

O=C(O)CNC(=O)c1ccc([N+](=O)[O-])cc1
inactive: Potency [1] | Potency [2] | Potency [3] | Potency [4] | Potency [5] | Potency [6] | Potency [7] | Potency [8] | outcome [9] | Potency [10] | outcome [11] | outcome [12] | Potency [13] | Potency [14] | activity change, positive = activation [15, 21] 4.79% | Potency [16] | Potency [17] | Potency [19]

CC(C)c1cc2c(cc1S(=O)(=O)O)[C@@]1(C)CCC[C@@](C)(C(=O)O)[C@@H]1CC2
inactive: Potency [1] | Potency [2] | Potency [3] | Potency [4] | Potency [5] | Potency [6] | Potency [7] | Potency [8] | outcome [9] | Potency [20] | Potency [10] | outcome [11] | Potency [13] | Potency [14] | Potency [16] | Potency [17] | Potency [18] | Potency [19]

COCCc1ccc(OCC(O)CNC(C)C)cc1 (stereo unspecified)
inactive: Potency [1] | Potency [2] | Potency [3] | Potency [4] | Potency [5] | Potency [6] | Potency [7] | Potency [8] | outcome [9] | Potency [10] | outcome [11] | Potency [13] | Potency [14] | activity change, positive = activation ([15]; at 42.5 µM (top of the series)) 5.48% | activity change, positive = activation ([15]; at 92.4 µM (top of the series)) -13% | Potency [16] | Potency [17] | Potency [18] | Potency [19]

O=C[C@H](O)[C@@H](O)[C@H](O)[C@H](O)CO
inactive: Potency [1] | Potency [2] | Potency [3] | Potency [4] | Potency [5] | Potency [6] | Potency [7] | Potency [8] | outcome [9] | Potency [20] | Potency [10] | outcome [11] | Potency [13] | Potency [14] | activity change, positive = activation [15, 21] 3.09% | Potency [16] | Potency [17] | Potency [19]
